Experimental findings from PubChem BioAssay (NCATS) are described below.

Values joined by “and” are separate entries in the source; they are usually repeats but may differ in a detail not shown here. Identical values can stand only once. Values without a mark were called inactive. Results filed as inconclusive are left out. Active and inactive are the calls of the source.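 Rule for the calls, unless noted: active = compounds whose dose series gives a full or clear partial fitted curve of increased nuclear translocation; inconclusive = weak partial curve or effect only at the top dose; inactive = no dose-dependent translocation response.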

Glucocorticoid receptor (Homo sapiens), sequence (P04150 whole entry, looked up): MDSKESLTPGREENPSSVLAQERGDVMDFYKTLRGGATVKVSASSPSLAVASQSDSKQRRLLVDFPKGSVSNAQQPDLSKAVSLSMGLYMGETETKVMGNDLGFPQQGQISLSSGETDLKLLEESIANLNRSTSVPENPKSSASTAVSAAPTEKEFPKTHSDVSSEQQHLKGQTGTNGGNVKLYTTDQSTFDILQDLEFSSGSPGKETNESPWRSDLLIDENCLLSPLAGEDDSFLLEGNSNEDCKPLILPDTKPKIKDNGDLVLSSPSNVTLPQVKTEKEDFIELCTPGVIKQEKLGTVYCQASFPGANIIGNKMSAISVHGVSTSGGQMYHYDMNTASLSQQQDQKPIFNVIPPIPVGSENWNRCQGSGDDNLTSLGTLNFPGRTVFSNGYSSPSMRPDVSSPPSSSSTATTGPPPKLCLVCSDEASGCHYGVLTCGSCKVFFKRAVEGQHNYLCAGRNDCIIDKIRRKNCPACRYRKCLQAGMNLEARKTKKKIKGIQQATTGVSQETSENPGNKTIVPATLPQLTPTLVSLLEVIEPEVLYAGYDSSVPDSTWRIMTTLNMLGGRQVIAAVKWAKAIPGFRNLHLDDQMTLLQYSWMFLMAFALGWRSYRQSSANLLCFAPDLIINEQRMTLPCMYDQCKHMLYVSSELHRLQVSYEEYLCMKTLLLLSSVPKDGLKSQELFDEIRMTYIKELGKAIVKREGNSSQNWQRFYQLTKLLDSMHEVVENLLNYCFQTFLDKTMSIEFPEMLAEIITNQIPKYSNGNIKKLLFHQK

One test addresses Glucocorticoid receptor (Homo sapiens) (UniProt P04150). Put plainly: GR-GFP Redistribution (AID 450). Note: potency is the fitted concentration of half-maximal effect. The settings on record: U2OS GR-GFP nuclear translocation, laser cytometry, 2 h.
`Cc1cnc(NC(=O)C2=C(O)c3ccccc3S(=O)(=O)N2C)s1`: the Potency is > 46 µM and > 20.6 µM.
The same measure, in the same setting: then `Nc1ccc(S(=O)(=O)Nc2ccnn2-c2ccccc2)cc1`, with > 46 µM and > 20.6 µM.
Regarding `O=c1[nH]cnc2[nH]ncc12`, the Potency is over 46 µM.
Still for that read-out and setting: then `CCOC(=O)C1=C[C@@]2(CC)CCCN3CCc4c(n1c1ccccc41)[C@H]32`, with > 46 µM and > 20.6 µM.
As for `CN1CCN(CCCN2c3ccccc3Sc3ccc(C(F)(F)F)cc32)CC1`, the Potency was > 46 µM and > 20.6 µM.
Still for that read-out and setting: then `Nc1nc2c(ncn2COCCO)c(=O)[nH]1`, with > 46 µM and > 20.6 µM; and `N=c1nc(N2CCCCC2)cc(N)n1O`, with > 46 µM and > 20.6 µM; and `CC(C[N+](C)(C)C)OC(N)=O` (stereo not drawn), with over 20.6 µM.
Same read-out and setting: the value for `Clc1cccc(Cl)c1NC1=NCCN1` was > 46 µM and > 20.6 µM; that for `N#Cc1ccc(C(c2ccc(C#N)cc2)n2cncn2)cc1` was over 20.6 µM.
As for `Cc1oncc1C(=O)Nc1ccc(C(F)(F)F)cc1`, the Potency is > 46 µM and > 20.6 µM.
Regarding `Cc1ccccc1C(OCCN(C)C)c1ccccc1` (stereo not drawn), the Potency is over 20.6 µM.
Still for that read-out and setting: then `NNCCc1ccccc1`, with > 46 µM and > 20.6 µM; and `Nc1nc2ccc(OC(F)(F)F)cc2s1`, with > 46 µM and > 20.6 µM; and `O=C1CCc2cc(OCCCCc3nnnn3C3CCCCC3)ccc2N1`, with > 46 µM and > 20.6 µM.
On to `N[C@@H]1CONC1=O`, for which the Potency was > 46 µM and > 20.6 µM.
For `NC[C@H](O)c1ccc(O)c(O)c1`, the Potency was over 46 µM.
For `CCOC(=O)C1=C[C@]2(CC)CCCN3CCc4c(n1c1ccccc41)[C@@H]32`, the Potency is over 20.6 µM.
The same measure, in the same setting: then `Cc1cn[nH]c1`, with over 46 µM; and `Cc1ccc(N(CC2=NCCN2)c2cccc(O)c2)cc1`, with > 46 µM and > 20.6 µM.

The next test shares this target. Put plainly: GR-EFC Redistribution (AID 451; calls by dose curve; note: potency is the fitted concentration of half-maximal effect). To be noted: CHO-K1 GR-EFC translocation, beta-gal luminescence, 2 h. The method in brief:
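CHO-K1 cells stably expressing nuclear-localized β-gal enzyme acceptor and GR fused C-terminally to the enzyme donor fragment; ligand-driven nuclear translocation restores β-gal by complementation. Compounds titrated up to 46 uM final, 2 h at 37 °C; luminescence read.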
On to `Cc1cnc(NC(=O)C2=C(O)c3ccccc3S(=O)(=O)N2C)s1`, for which the Potency was over 46 µM.
Still for that read-out and setting: then `Nc1ccc(S(=O)(=O)Nc2ccnn2-c2ccccc2)cc1`, with > 46 µM and > 20.6 µM.
Turning to `O=c1[nH]cnc2[nH]ncc12`, the Potency was over 46 µM.
As to `CCOC(=O)C1=C[C@@]2(CC)CCCN3CCc4c(n1c1ccccc41)[C@H]32`, the Potency is > 46 µM and > 20.6 µM.
Still for that read-out and setting: the value for `CN1CCN(CCCN2c3ccccc3Sc3ccc(C(F)(F)F)cc32)CC1` was > 46 µM and > 20.6 µM and > 9.22 µM.
Turning to `Nc1nc2c(ncn2COCCO)c(=O)[nH]1`, the Potency was > 46 µM and > 20.6 µM.
Still for that read-out and setting: the value for `N=c1nc(N2CCCCC2)cc(N)n1O` was > 46 µM and > 20.6 µM; that for `Clc1cccc(Cl)c1NC1=NCCN1` was > 46 µM and > 20.6 µM.
Regarding `N#Cc1ccc(C(c2ccc(C#N)cc2)n2cncn2)cc1`, the Potency is over 20.6 µM.
Consider `Cc1oncc1C(=O)Nc1ccc(C(F)(F)F)cc1`, for which the Potency was > 46 µM and > 20.6 µM.
`NNCCc1ccccc1`: the Potency is > 46 µM and > 20.6 µM.
In the case of `Nc1nc2ccc(OC(F)(F)F)cc2s1`, the Potency is > 46 µM and > 20.6 µM.
With `O=C1CCc2cc(OCCCCc3nnnn3C3CCCCC3)ccc2N1`, the Potency is over 46 µM.
Same read-out and setting: then `N[C@@H]1CONC1=O`, with > 46 µM and > 20.6 µM; and `NC[C@H](O)c1ccc(O)c(O)c1`, with over 46 µM; and `Cc1cn[nH]c1`, with over 46 µM.
Take `Cc1ccc(N(CC2=NCCN2)c2cccc(O)c2)cc1`: the Potency is > 46 µM and > 20.6 µM.

The target in another test is Mitogen-activated protein kinase 10 (Mus musculus) (UniProt Q61831). The test can be described thus: JNK3 AlphaScreen Assay (AID 530; active = well fitted curve in either direction with a large enough effect, not every such curve was filed as active;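 note: kinase came from lysate of stimulated human HepG2 cells; signal reports phosphorylation of biotinylated GST-cJun 1-79 at Ser73 with 10 µM ATP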). To be noted: JNK3 lysate, c-Jun phosphorylation; series mostly up to 57.1 µM. The method in brief:
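Inhibitors reduce antibody binding to phosphorylated biotin-cJun, lowering AlphaScreen luminescence. Lysates from HepG2 cells pre-activated by IL-1beta plus TNF-alpha supplied JNK3; compounds were titrated.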
A general note: Bead proximity is the source of the signal in Alpha formats.
For `Cc1cnc(NC(=O)C2=C(O)c3ccccc3S(=O)(=O)N2C)s1`, the compound was classed as inactive.
Still for that read-out and setting: then `Nc1ccc(S(=O)(=O)Nc2ccnn2-c2ccccc2)cc1`, with “inactive”.
With `O=c1[nH]cnc2[nH]ncc12`, the outcome was inactive.
On the same count and under the same terms, then `CCOC(=O)C1=C[C@@]2(CC)CCCN3CCc4c(n1c1ccccc41)[C@H]32`, with “inactive”; and `CN1CCN(CCCN2c3ccccc3Sc3ccc(C(F)(F)F)cc32)CC1`, with “inactive”; and `Nc1nc2c(ncn2COCCO)c(=O)[nH]1`, with “inactive”.
For the compound `N=c1nc(N2CCCCC2)cc(N)n1O`, the result was inactive.
With `Clc1cccc(Cl)c1NC1=NCCN1`, the call was inactive.
The same measure, in the same setting: the value for `N#Cc1ccc(C(c2ccc(C#N)cc2)n2cncn2)cc1` was “inactive”.
The same measure, in the same setting: then `Cc1oncc1C(=O)Nc1ccc(C(F)(F)F)cc1`, with “inactive”; and `NNCCc1ccccc1`, with “inactive”.
Same read-out and setting: the value for `Nc1nc2ccc(OC(F)(F)F)cc2s1` was “inactive”; that for `O=C1CCc2cc(OCCCCc3nnnn3C3CCCCC3)ccc2N1` was “inactive”.
On to `N[C@@H]1CONC1=O`, for which the compound was classed as inactive.
For the compound `NC[C@H](O)c1ccc(O)c(O)c1`, the outcome was inactive.
On to `Cc1ccc(N(CC2=NCCN2)c2cccc(O)c2)cc1`, for which the call was inactive.
